{"source": "PubChem BioAssay AID1985", "about": "(Southern Research Specialized Biocontainment Screening …, 2009)", "note": "Screen size: about 2,300 compounds; about 1,000 (43%) were called active. The rule behind the calls is not given here. The set was probably picked from earlier hits. The list shows a part of the results. Where a call stands in place of a potency, no number is given. Potency and affinity values are given separately."}
{"experiment": "modified counter assay using GFP fluorescence, PhoP regulon inhibitor project, dose response (AID 1985)", "conditions": "S. Typhi, 4 h; series mostly up to 150 µM"}
{"smiles": "CCOC(=O)c1sc(N)c(C(=O)OC)c1C", "outcome": "inactive"}
{"smiles": "CC(C)c1cc(C(=O)Nc2ccc3c(c2)OCO3)no1", "outcome": "inactive"}
{"smiles": "Cc1nc2ccccc2nc1N/N=C/c1ccc(O)cc1O", "outcome": "inactive"}
{"smiles": "Cc1oc(/N=C/c2ccc(O)cc2O)c(C#N)c1C", "outcome": "inactive"}
{"smiles": "Cc1cc(C=O)c(O)cc1O", "outcome": "inactive"}
{"smiles": "Oc1ccc(C=Nc2ccc3ncccc3c2)c(O)c1", "outcome": "inactive"}
{"smiles": "Oc1ccc(C=NC2CCCCC2)c(O)c1", "outcome": "inactive"}
{"smiles": "Oc1ccc(C=Nc2cccc3ncccc23)c(O)c1", "outcome": "inactive"}
{"smiles": "CCOc1ccccc1NC1=NC2CS(=O)(=O)CC2S1", "note": "(configuration not stated)", "outcome": "inactive"}
{"smiles": "Cc1ccc(-c2cc(N)nc(-c3ccccc3)c2)cc1", "outcome": "inactive"}
{"smiles": "O=C(CN(C(=O)CNS(=O)(=O)c1ccccc1)C1CCCC1)NCc1ccco1", "outcome": "inactive"}
{"smiles": "COc1ccccc1NC(=O)CN1CCN(c2ccccc2)CC1", "outcome": "inactive"}
{"smiles": "CCN1CCN(c2cc(C)c3cc(NC(=S)N4CCN(c5ccccc5F)CC4)ccc3n2)CC1", "outcome": "inactive"}
{"smiles": "COc1cccc(NC(=O)N2CCCC(C(=O)Nc3ccccc3OC)C2)c1", "note": "(configuration not stated)", "outcome": "inactive"}
{"smiles": "O=S(=O)(Nc1cccc(-c2cn3c(n2)SCC3)c1)c1ccc(F)cc1F", "outcome": "inactive"}
{"smiles": "CC(=O)c1ccc(OC(=O)c2cc3ccccc3oc2=O)cc1", "outcome": "inactive"}
{"smiles": "NC(=O)Oc1cccc(OC(N)=O)c1", "outcome": "inactive"}
{"smiles": "CCN(CC)c1cc(C)c2cc(NC(=O)c3ccccc3F)ccc2n1", "outcome": "inactive"}
{"smiles": "COc1ccc(-n2cnc3c(sc4nc(N5CCOCC5)c5c(c43)CCCC5)c2=O)cc1", "outcome": "inactive"}
{"smiles": "O=C(CCCCCn1c(=S)[nH]c2ccc(N3CCOCC3)cc2c1=O)NC1CCN(Cc2ccccc2)CC1", "outcome": "inactive"}
{"smiles": "O=C(Nc1ccncc1)c1cc(-c2ccccn2)nc2ccccc12", "outcome": "inactive"}
{"smiles": "CC(C)[C@H](NC(=O)c1ccccc1Cl)C(=O)Nc1nc(-c2ccccn2)cs1", "outcome": "inactive"}
{"smiles": "Cc1cc(Cl)ccc1OCC(=O)Nc1nc(-c2cccnc2)cs1", "outcome": "inactive"}
{"smiles": "CC1CC(C)CN(S(=O)(=O)c2ccc3c(c2)oc(=O)n3CC(=O)N(C)Cc2ccccc2)C1", "note": "(configuration not stated)", "outcome": "inactive"}
{"smiles": "COc1ccccc1Nc1nc(Cl)c(C=O)s1", "outcome": "inactive"}
{"smiles": "c1ccc2c(c1)CCc1ccccc1C2=C1CCNCC1", "outcome": "inactive"}
{"smiles": "COc1ccc(Cn2nnnc2C(c2cc3ccc(OC)cc3[nH]c2=O)N2CCC(C)CC2)cc1", "note": "(configuration not stated)", "outcome": "inactive"}
{"smiles": "Clc1ccc(CN2CCN(/N=C/c3ccco3)CC2)cc1", "outcome": "inactive"}
{"smiles": "CCOc1ccc(N2C(=O)S/C(=C\\c3ccc(O)c(OC)c3)C2=O)cc1", "outcome": "inactive"}
{"smiles": "Fc1ccc(NC(=S)Nc2cc(-c3ccccc3)[nH]n2)cc1Cl", "outcome": "inactive"}
{"smiles": "C/[N+]([O-])=C1\\Cc2ccccc2C1=O", "outcome": "inactive"}
{"smiles": "COc1ccc(CCN(C(=O)C(F)(F)F)C(C(=O)NC2CCCC2)c2cccs2)cc1", "note": "(configuration not stated)", "outcome": "inactive"}
{"smiles": "O=C(O)c1cccc(NC2=Nc3cccc4cccc2c34)c1", "outcome": "inactive"}
{"smiles": "Cc1cc(C)c2c(N)c(C(=O)c3ccc(Cl)c(Cl)c3)sc2n1", "outcome": "inactive"}
{"smiles": "COc1ccc(Cl)cc1N(C)C(=O)CCNC(=O)Cn1cnc2ccccc2c1=O", "outcome": "inactive"}
{"smiles": "Cc1cc(N2CCC(C)CC2)nc(NCc2ccccc2)n1", "outcome": "inactive"}
{"smiles": "COc1ccc(Nc2cc(C)nc(NCc3ccccc3)n2)cc1", "outcome": "inactive"}
{"smiles": "CN(C)C=NC(=O)c1cc(C(=O)c2ccc(Cl)cc2Cl)c[nH]1", "outcome": "inactive"}
{"smiles": "CCN(CC)CCN(C(=O)c1cccc([N+](=O)[O-])c1)c1nc2ccc(OC)cc2s1", "outcome": "inactive"}
{"smiles": "C=CCOc1ccc(Cl)cc1CNC1CCCC1", "outcome": "inactive"}
{"smiles": "O=C(COc1ccc(Br)cc1CNCCc1ccccc1)NCc1ccccc1", "outcome": "inactive"}
{"smiles": "CC(=O)c1c(C)[nH]c(C(=O)OCC(=O)NCC(C)C)c1C", "outcome": "inactive"}
{"smiles": "Cc1c(CN(C)C)c2c(n1Cc1ccccc1)C(=O)c1ccc(Br)cc1-2", "outcome": "inactive"}
{"smiles": "NC(=O)c1ccc[n+]([C@H]2O[C@@H](COP(=O)([O-])OP(=O)(O)OC[C@H]3O[C@@H](n4cnc5c(N)ncnc54)[C@H](O)[C@@H]3O)[C@H](O)[C@@H]2O)c1", "outcome": "inactive"}
{"smiles": "CCOC(=O)C(NC(=O)c1cccnc1)(Nc1cccc(C)n1)C(F)(F)F", "note": "(configuration not stated)", "outcome": "inactive"}
{"smiles": "Cn1c(=O)c(=O)n(C)c2cc(S(=O)(=O)N3CCc4ccccc43)ccc21", "outcome": "inactive"}
{"smiles": "COc1ccc(-c2nc3cc(NC(=O)Cc4ccc(OC)c(OC)c4)ccc3o2)cc1", "outcome": "inactive"}
{"smiles": "COC(=O)c1cc2oc(C)cc2n1CC(=O)Nc1ccc(C)c(C)c1", "outcome": "inactive"}
{"smiles": "CC(C)OC(=O)Cn1c(=O)sc2ccccc21", "outcome": "inactive"}
{"smiles": "CC(=O)Nc1ccccc1-c1nc2ccc(C(=O)N3CCN(c4cc(C)ccc4C)CC3)cc2[nH]c1=O", "outcome": "inactive"}
{"smiles": "COc1ccc(Cl)cc1C(=O)C1CCCN(CCO)C1", "note": "(configuration not stated)", "outcome": "inactive"}
{"smiles": "COc1c(Br)cc2c(C)c(C(=O)N3CCOCC3)oc2c1Br", "outcome": "inactive"}
{"smiles": "CCCCCCOc1ccc(CN2CCN(CC)CC2)cc1", "outcome": "inactive"}
{"smiles": "CCCN(CCC)c1nc(C)cc(C(C#N)c2nc3ccccc3o2)n1", "note": "(configuration not stated)", "outcome": "inactive"}
{"smiles": "CN(CC(=O)NCc1ccncc1)S(=O)(=O)c1ccccc1", "outcome": "inactive"}
{"smiles": "O=c1cc(-c2ccc(Cl)cc2)[nH][nH]1", "outcome": "inactive"}
{"smiles": "Cc1cc(N=Nc2ccccc2)c(NCC(O)C(O)C(O)CO)cc1C", "note": "(configuration not stated)", "outcome": "inactive"}
{"smiles": "O=C1c2ccccc2C(=O)N1CCCP(=O)(O)CCc1ccccc1", "outcome": "inactive"}
{"smiles": "Cc1ccc(C)c(N/C(N)=N/c2nc(C)cc(C)n2)c1", "outcome": "inactive"}
{"smiles": "Cc1cc(C)c(-n2nnnc2SC(C)C)c(C)c1", "outcome": "inactive"}
{"smiles": "Cc1ccccc1N1C(N)=NC(N)=NC1(C)C", "outcome": "inactive"}
{"smiles": "COc1cc(/C=N/N(C)S(=O)(=O)c2ccc(C)cc2)cc([N+](=O)[O-])c1O", "outcome": "inactive"}
{"smiles": "COc1ccccc1CNC(=O)Cn1c(=O)oc2cc(S(=O)(=O)N3CCCC3)ccc21", "outcome": "inactive"}
{"smiles": "CCCCN1/C(=C/c2cccc[n+]2C)Sc2cc(NC(C)=O)ccc21", "outcome": "inactive"}
{"smiles": "CCCCc1cc(=O)oc2cc(C)c(CN3CCCC3)c(O)c12", "outcome": "inactive"}
{"smiles": "O=C(NC(O)C(=O)c1ccccc1)c1ccc(F)cc1", "note": "(configuration not stated)", "outcome": "inactive"}
{"smiles": "O=C(/C=C/c1ccc(Cl)cc1Cl)NCc1ccncc1", "outcome": "inactive"}
{"smiles": "COc1ccccc1/C=C/C(=O)Nc1cccc(C(C)=O)c1", "outcome": "inactive"}
{"smiles": "Cc1ccc(N2C(N)=C(C#N)C(c3cccnc3)C3=C2CC(C)(C)CC3=O)cc1", "note": "(configuration not stated)", "outcome": "inactive"}
{"smiles": "CCOc1cc(CNC(C)(C)CO)cc(Br)c1OCc1ccc(Cl)cc1Cl", "outcome": "inactive"}
{"smiles": "OCCCCNCc1ccc(OCc2ccccc2Cl)cc1", "outcome": "inactive"}
{"smiles": "COc1cc(CNC2CCCC2)cc(Cl)c1OCc1ccccc1Cl", "outcome": "inactive"}
